Compounds with a hit are over-represented: about 12% of the library has one in this group of screens.
CHX counter – affects cycloheximide protein synthesis inhibition readout, counter-screen. max response, %. cell reporter, cycloheximide protein synthesis inhibition counterscreen. 300,000 tested, 12% active. AID 2314; in the data active = max response mostly above about 13%, no sharp cut-off; inactive = mostly below about 14%; note: read at 38.3 µM for the half of the compounds with a filed dose; 0% is about no effect
NS1 function inh – blocks influenza NS1 protein function | AID 2326 | 270,000 tested, 0.4% active | Potency, µM (series often up to 46.1 µM), inactives show top-dose activity, positive = more growth; note: potency is the fitted concentration of half-maximal effect; actives are rising curves; nearly all actives have a fitted effect of over 50% in size
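In this qHTS, NS1 from influenza A is expressed in budding yeast, where it slows growth. Cells are switched from glucose to 2% galactose medium (pH 6.0, -URA), treated with compound, and growth recovery is read at OD600.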
Shiga toxin inh – blocks Shiga toxin action in Vero cells | Vero cells, Shiga toxin protein synthesis inhibition reporter | inhibition, % at 38.7 µM | 290,000 tested, 9.2% active; in the data active = inhibition mostly above about 28%, no sharp cut-off; inactive = mostly below about 43%; note: 0% is about no effect
SARS PLP yeast – blocks SARS-CoV papain-like protease in a yeast assay. Potency, µM (doses to about 32.9 µM), without a hit: top-dose activity, positive = growth rescue, hits mostly activators. S. cerevisiae expressing SARS-CoV PLpro, growth rescue. 330,000 tested, 0.19% active; note: potency is the fitted concentration of half-maximal effect; 0% is about no effect; nearly all actives have a fitted effect of over 55% in size
Numbers without * were called inactive; ? = inconclusive; . = no result shown; + = active, no number. Unless noted, calls come from the whole dose curve.

SMILES | CHX counter | NS1 function inh | Shiga toxin inh | SARS PLP yeast
O=C(NNC(=O)C1C2CCC(C2)C1C(=O)O)c1ccc(Br)o1 (stereo unspecified) | 42.0* | 17.0% | 76.4* | 2.0%
O=[N+]([O-])c1ccc(N=Nc2c(O)[nH]c3ccc(F)cc23)cc1 | 44.5* | -0.3% | 55.6* | -2.7%
Cc1ccc(O)c(C(=O)c2cc(C#N)c(=O)n(-c3c(C)n(C)n(-c4ccccc4)c3=O)c2)c1 | -2.4 | 2.0% | -5.8 | 2.1%
O=C(Nc1ccc(NC(=O)c2ccco2)c(Cl)c1)c1ccc2c(c1)OCCO2 | 26.9* | -45.2% | 64.4* | 0.9%
CCNC(=S)N1CCC(n2cnc3ccccc32)CC1 | -6.5 | 4.4% | -4.5 | 1.3%
CCOC(=O)C1(Cc2cccc(Cl)c2)CCCN(C(=O)C(C)(C)C)C1 (stereo unspecified) | 27.5* | . | 44.9 | -3.1%
CCOc1cccc(C(=O)NNC(=O)C2C3C=CC(C3)C2C(=O)O)c1 (stereo unspecified) | 19.6* | -1.4% | 28.3 | -1.5%
Nc1nc(-c2ccccn2)nc(N)c1Cc1ccc(Cl)cc1Cl | 37.0* | . | 56.0* | 22.5%
Cc1ccc(NC(CC(=O)c2ccccc2)c2ccc(F)cc2)cc1 (stereo unspecified) | 50.4* | -9.7% | 68.7* | 3.5%
Cc1nn(-c2cccc(Cl)c2)c(Cl)c1/C=N/NC(=O)c1cccnc1 | 17.0* | -11.0% | 22.5 | -5.2%
Cc1ccc(S(=O)(=O)NN2C(=O)c3ccccc3NC2c2ccccc2)cc1 (stereo unspecified) | 24.1* | . | 98.1* | 2.8%
Oc1[nH]c2ccccc2c1N=Nc1ccc(F)cc1 | 20.9* | 7.9% | 65.5* | -21.9%
CC(C)CNC(=O)O | . | -1.0% | . | .
CCCOc1ccc(C2=CSC3=NCCN23)cc1[N+](=O)[O-] | -5.1 | 6.6% | -11.2 | 0.2%
CC(=O)c1cccc(NC(=O)CC(C)n2ccnc2)c1 (stereo unspecified) | 2.1 | -2.1% | 11.7 | 0.5%
CNC(=S)N/N=C/c1cn(CCOc2cccc(OC)c2)c2ccccc12 | 9.8 | 23.1% | 103.2* | -3.9%
O=C(Cc1ccccc1)Nc1ccc(NC(=O)c2ccco2)nc1 | 44.5* | -0.6% | 105.3* | 2.7%
CCCOc1ccc(N2C(=O)CC(SCC(N)C(=O)OCC)C2=O)cc1 (stereo unspecified) | 0.5 | -7.5% | -4.5 | -23.1%
CNC(=O)c1cc2cc(OC)ccc2n1CCN(Cc1ccccc1)Cc1ccccc1 | -0.9 | -7.6% | -4.6 | -7.7%
CN(C)c1ccc(NC(=S)N2CCN(c3ncc(C(F)(F)F)cc3Cl)CC2)cc1 | 16.3 | -0.9% | 21.8 | 0.2%
O=C(Nc1ccc(Cl)cc1C(=O)c1ccccc1)c1ccccc1 | -4.6 | -9.5% | -13.7 | -10.4%
O=C(CN(Cc1cccs1)C(=O)CNC(=O)c1ccco1)NC1CCCCC1 | -1.7 | -4.6% | 7.3 | -6.5%
CS(=O)(=O)Nc1ccc(Nc2c3ccccc3nc3ccccc23)cc1 | . | -7.8% | . | .
CCOC(=O)c1cnc2c(-c3ccccc3)cnn2c1N | 30.1* | 2.9% | 90.2* | -2.6%
CN(C(=O)c1cccc(COc2ccc(Cl)cc2Cl)c1)c1ccccc1 | 170.6* | -12.5% | 185.1* | .
SMILES | CHX counter | NS1 function inh | Shiga toxin inh | SARS PLP yeast
COc1ccc(-c2noc(CSc3nc(-c4ccccc4)cc(=O)[nH]3)n2)cc1OC | 4.0 | ? | -11.2 | 10.6%
CC1(C)CC(=O)CC(C)(C)N1OC(=O)c1ccncc1 | -4.2 | 4.8% | -15.0 | 2.2%
COc1ccc(/C=N/NC(=O)c2ccoc2C)cc1CN1CCN(c2ccc(F)cc2)CC1 | 45.2* | -4.9% | 51.1* | 0.1%
O=C(Nc1nccs1)c1cccnc1 | 1.8 | 1.0% | -11.4 | 2.1%
N=C1C(c2nc3ccccc3c(=O)[nH]2)=C(O)CN1c1ccccc1 | 2.6 | -1.1% | -8.8 | 8.2%
CCn1cc(Br)c(C(=O)NC(=S)Nc2ccc(C(=O)OC)cc2)n1 | 1.8 | -7.4% | 3.5 | 0.6%
Nc1ccc(NC(=O)c2cccs2)c(Cl)c1 | 32.3* | -4.6% | 54.7* | -2.4%
Cc1ccc(NC(=O)CCCNC(=O)c2ccc(Cl)cc2)c(O)c1 | 69.0* | -1.9% | 91.0* | 1.1%
COc1cccc(OCCSc2nnc3sc4ccccc4n23)c1 | 39.9* | -34.6% | 21.0* | -20.7%
c1ccc(Nc2scc(-c3ccccc3)[n+]2Cc2ccco2)cc1 | 52.1* | . | 158.0* | -22.7%
O=C(NNC(=O)[C@H]1CC=CC[C@H]1C(=O)O)c1ccc(Cl)cc1Cl | 16.6 | 3.7% | 63.8 | 2.0%
O=[N+]([O-])c1ccccc1OCCCN1CCOCC1 | 9.3* | -6.3% | 21.7 | 0.5%
COc1ccc(-n2cc(C(=O)c3ccccc3O)cn2)cc1 | 17.7 | -7.3% | 39.9 | -0.6%
Cc1ccc(C(=O)N/N=C\C=C\c2ccccc2[N+](=O)[O-])cn1 | 5.9 | 10.0% | 2.5 | 0.5%
O=C(c1ccc(F)cc1F)N1CCC(N2CCC(C(=O)N3CCOCC3)CC2)CC1 | -4.0 | 0.1% | -8.7 | -1.6%
Cc1ccc(C(=O)Nc2ccccc2C(N)=O)o1 | 36.9* | -14.9% | 105.5* | .
Cc1cc(Oc2ccccc2)nc(-c2ccccc2)n1 | 27.5* | -38.4% | 20.2 | -4.8%
CCOc1ccc(N2C(=O)CN(O)C=C3N=c4ccccc4=C32)cc1 | -4.5 | . | -6.1 | -2.6%
O=C(CCCOc1ccccc1)N1CCc2ccccc2C1 | 39.4* | -13.5% | 85.2* | -2.6%
CCn1cc(C=C2C(=O)c3ccccc3C2=O)c2ccccc21 | 12.3* | -6.8% | -12.8 | 3.5%
CCS(=O)(=O)N1Cc2ccccc2CC1C(=O)Nc1nccs1 (stereo unspecified) | 30.1* | 4.1% | 24.8* | -3.1%
CS(=O)(=O)N1CCC(Oc2ccccc2C(=O)NCCCc2cccnc2)CC1 | 1.4 | -0.7% | -1.8 | 0.5%
C=CCn1c(SCC(=O)Nc2cccnc2Cl)nnc1-c1ccc(C(C)(C)C)cc1 | 13.0* | -14.2% | 31.2 | 4.1%
COc1ccc(-c2nnc(SCc3nc4ccccc4s3)n2C(C)C)cc1 | 27.7* | -24.2% | 85.5* | 5.0%
CC(=O)c1cnc(Nc2nc(C)c3ccc(C)cc3n2)nc1C | -5.6 | -24.0% | -14.4 | -3.4%
SMILES | CHX counter | NS1 function inh | Shiga toxin inh | SARS PLP yeast
CC1(C)CC(=O)c2cnc(NC(=O)CSc3nc4ccccc4o3)nc2C1 | 15.9* | -1.8% | 54.7 | 19.1%
CC(C)(CCl)C(=O)Nc1ccc(C(F)(F)F)cc1 | 27.9* | . | 25.7 | -0.6%
CC1CCCN(C(=O)COc2ccc3c(c2)OCO3)C1 (stereo unspecified) | 48.0* | 8.1% | 64.2* | -1.5%
O=C(Nc1cc2c(cc1Br)OCCO2)c1ccco1 | 39.7* | -11.2% | + | 4.3%
Cc1cccc2c1N1C(=O)c3c(C(=O)O)cccc3C1CC2C (stereo unspecified) | 1.8 | -3.2% | 11.3 | -16.9%
O=C(COC(=O)c1cc(-c2ccccn2)nc2ccccc12)Nc1ncc(C(F)(F)F)cc1Cl | 5.9 | 5.5% | 17.1 | -0.4%
O=C(NCc1cccnc1)Nc1ccc2c(c1)OCO2 | 26.8* | . | 128.3* | -0.7%
Cc1ccc(-c2nc(Nc3ccc(O)cc3)c3ccccc3n2)cc1 | 13.8* | -1.8% | 55.7 | -6.9%
COC(C(=O)Nc1ccnn1C1CCN(Cc2ccc(C)s2)CC1)c1ccccc1 (stereo unspecified) | -1.4 | 5.3% | -2.5 | -1.6%
O=S(=O)(O)c1ccc2c(c1)-c1nc-2nc2[nH]c(nc3nc(nc4[nH]c(n1)c1ccc(S(=O)(=O)O)cc41)-c1ccc(S(=O)(=O)O)cc1-3)c1ccc(S(=O)(=O)O)cc21 | -12.9 | . | -6.3 | .

Source: PubChem
